About 79,000 compounds went through this panel and 15% of them were active in at least one assay; those are over-represented in the sample as a whole. The source made the active and inactive calls. No stated cut-off is given here; in the data, active means growth inhibition above about 70%; inactive means the rest.
Columns and labels:
[1] = NCI Yeast Anticancer Drug Screen. Data for the rad50 strain (AID 155);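 further: 0% = growth of vehicle-only cultures of the same strain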; conditions: S. cerevisiae rad50 strain growth inhibition; at 50.0 µM; stronger effect = higher value
How it was run: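 Readout: growth inhibition relative to vehicle-treated cultures. Compound exposure was carried out in a genetically defined yeast strain deficient in DNA damage repair.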

[2] = NCI Yeast Anticancer Drug Screen. Data for the mec2-1 strain (AID 157); conditions: S. cerevisiae mec2-1 strain, at 50.0 µM, stronger effect = higher value
How it was run: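 Using mec2-1 yeast: add compound, measure growth, express inhibition versus vehicle-treated cultures.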

[3] = NCI Yeast Anticancer Drug Screen. Data for the sgs1 mgt1 strain (AID 161);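 further: 0% = growth of cultures given vehicle only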; conditions: S. cerevisiae sgs1 mgt1 strain, at 50.0 µM, stronger effect = higher value
How it was run: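 This yeast growth screen uses a strain with defined DNA-repair lesions; compound-treated growth is compared with vehicle-treated growth.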

[4] = NCI Yeast Anticancer Drug Screen. Data for the cln2 rad14 strain (AID 165);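 further: 0% = growth equal to vehicle treated cultures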; conditions: S. cerevisiae cln2 rad14 strain, at 50.0 µM, stronger effect = higher value
How it was run: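 Yeast strain cln2 rad14, bearing defects in cell cycle control and DNA repair, serves as the test system; values reflect growth inhibition compared with vehicle.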

[5] = NCI Yeast Anticancer Drug Screen. Data for the bub3 strain (AID 167); conditions: S. cerevisiae bub3 mutant strain, at 50.0 µM, stronger effect = higher value
How it was run: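 Readout: yeast growth inhibition, expressed relative to vehicle-only wells. The test organism is a mutant strain from a panel with lesions in DNA repair or checkpoint genes.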

[6] = NCI Yeast Anticancer Drug Screen. Data for the mlh1 rad18 strain (AID 175); conditions: S. cerevisiae mlh1 rad18 strain growth inhibition; at 50.0 µM; stronger effect = higher value
How it was run: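 Steps: expose repair-defective yeast to compound; measure growth; express inhibition against vehicle-treated controls.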

Measured: growth inhibition

C(=N/N=C(/C(=N/N=C/c1ccccc1)c1ccccc1)c1ccccc1)\c1ccccc1
inactive: [1] 26.6% | [2] 5% | [3] 33.3% | [4] 8.4% | [5] 11.9% | [6] 5.45%

CCCC(=O)Nc1ccc(OCC)cc1
inactive: [1] -9.5% | [2] -4.1% | [3] -11.8% | [4] -49.5% | [5] -18.8% | [6] -16.6%

CCN(CC)C(=O)c1cccc(C(=O)N(CC)CC)n1
inactive: [1] 11.1% | [2] 3.6% | [3] 10.2% | [4] 39.4% | [5] 21.4% | [6] 24.7%

COC(=O)C1(C)C(=O)NC(=O)CC1C (configuration not stated)
inactive: [1] 9.65% | [2] 0% | [3] 1% | [4] -30.5% | [5] -2.5% | [6] -3.2%

O=C1C2Cc3ccccc3CN2C(=O)N1CCN1CCCC1 (configuration not stated)
inactive: [1] -19.1% | [2] -33.7% | [3] -12.1% | [4] 4.3% | [5] -22.6% | [6] 8%

CC(=O)Nc1cccc(/C=C/C=C/c2cccc([N+](=O)[O-])c2)c1
active: [1] 89.3% | [2] 91.2% | [3] 93.5% | [4] 81.1% | [5] 91.3% | [6] 91.2%

CC1CN(C(=O)Nc2ccc([N+](=O)[O-])cc2)CC(C)O1 (configuration not stated)
inactive: [1] -16.1% | [2] -36.5% | [3] 13.7% | [4] 3.5% | [5] -3.65% | [6] 6.25%

ClCCCCCOCCCCCCl
inactive: [1] 8.15% | [2] 1.25% | [3] -1.5% | [4] -11.7% | [5] -4.75% | [6] -1.05%

O=[N+]([O-])c1cccc(S(=O)(=O)O)c1 (tested in a mixture with another compound)
inactive: [1] 15.3% | [2] -3.65% | [3] -0.1% | [4] -33.6% | [5] -2.2% | [6] -4.95%

CCOc1ccc(NC(=O)COc2ccc(Cl)cc2Cl)cc1
inactive: [1] 14.9% | [2] 22.3% | [3] 23.5% | [4] 18.4% | [5] 26.1% | [6] 14.9%

COc1ccc2c(c1)c1c3c(ccc4ncn2c43)N(CCO)CCN=1
inactive: [1] -19.6% | [2] -52% | [3] -25.9% | [4] -23.5% | [5] -12% | [6] 1.6%

CCOC(=O)c1cnc(NCCCCCCNc2ncc(C(=O)OCC)c(=O)[nH]2)[nH]c1=O
inactive: [1] 29.7% | [2] -1.5% | [3] -3.65% | [4] -6.8% | [5] -3.1% | [6] 21.7%

CCCc1[nH]n(-c2cccc([N+](=O)[O-])c2)c(=O)c1N=Nc1ccc(Cl)cc1
inactive: [1] 40.9% | [2] 24.1% | [3] 21.5% | [4] 20.9% | [5] -2.5% | [6] 26.9%

BrCCCCOc1ccccc1
inactive: [1] 3.5% | [2] 2.65% | [3] -11.3% | [4] -4.25% | [5] -2.7% | [6] 2.7%

NC1=C(O)C(=O)C(c2cccc(O)c2)O1 (configuration not stated)
inactive: [1] -8.1% | [2] -10.1% | [3] 7.9% | [4] -5.05% | [5] 3.2% | [6] 8.45%

C[CH2][Sn]([CH2]C)([O]P(=O)(C[Si](C)(C)C)c1ccccc1)[O]P(=O)(C[Si](C)(C)C)c1ccccc1 (configuration not stated)
inactive: [1] 0% | [2] 8.7% | [3] 4.2% | [4] 24% | [5] 53.2% | [6] 17.2%

CCCCCOC(C)(OCCCCC)OCCCCC
inactive: [1] 7% | [2] 13.6% | [3] -4.2% | [4] 2.8% | [5] 9.6% | [6] 7.5%

CC(=O)OC(C)(C)c1ccc2c(c1)C(=O)C[C@@H]1[C@](C)(C#N)CCC[C@]21C
inactive: [1] 46.6% | [2] 0.3% | [3] -2.75% | [4] -5.35% | [5] 52.1% | [6] 35.5%

Clc1ccc(C2OCCCO2)cc1
inactive: [1] -21.1% | [2] 7.8% | [3] -9.7% | [4] 10.2% | [5] -8.4% | [6] -1.65%

O=c1[nH]c(=S)[nH]c2[nH]c(=S)ncc12
inactive: [1] -26.8% | [2] -43.1% | [3] -31.8% | [4] 1.9% | [5] -13.1% | [6] -15.1%

Cc1cccc(Cl)c1NC(=O)Nc1ccc(Cl)cc1C(=O)c1ccccc1
inactive: [1] 5.5% | [2] -4.1% | [3] 6.75% | [4] 4.2% | [5] 7.45% | [6] -9.6%

COc1ccc(C(Cc2ccccc2Cl)N(CCO)CCO)cc1 (configuration not stated)
inactive: [1] -7% | [2] -5.3% | [3] -9.1% | [4] -19.2% | [5] 5.5% | [6] -5.2%

CS(C)=O.[Cl-].[Cl-].[NH-]CC(O)C[N-]CC(O)CN.[Pt+4] (configuration not stated)
inactive: [1] -9.2% | [2] -19.7% | [3] -20.4% | [4] -9.65% | [5] -3.5% | [6] 9.55%

O=C1C(Cl)=C(Cl)C(=O)N1c1ccccc1Cl
inactive: [1] 42.5% | [2] 23.6% | [3] 36.5% | [4] 43.9% | [5] 34.7% | [6] 55.5%

Cc1cc(N(CCC#N)CCC#N)ccc1/C=C(\NC(=O)/C=C/c1ccccc1)NC(=O)Nc1ccc(Cl)cc1
inactive: [1] 13.5% | [2] 2.75% | [3] -17.9% | [4] 10.8% | [5] 12.5% | [6] 29.2%

COC(=O)c1c2c(cc3c1CC1(Cc4ccccc4C1)C3)CCC2
inactive: [1] 1.15% | [2] 11.6% | [3] 17% | [4] 0.6% | [5] 2.6% | [6] 18.6%

CC(C)c1cc(C(C)C)c(S(=O)(=O)N/N=C2\CC3CCC2(C)C3(C)C)c(C(C)C)c1 (configuration not stated)
inactive: [1] -8.7% | [2] -16.9% | [3] -13.3% | [4] -4.35% | [5] -54.5% | [6] 0.65%

COc1cc(C)cc(OC)c1/C=C/C(=O)O
inactive: [1] 8.4% | [2] 11.1% | [3] -8.6% | [4] -13.6% | [5] 1.75% | [6] 2.25%

COC(=O)c1c(-c2ccccc2)cc2c3cc(-c4ccccc4)c(C(=O)OC)n3c3ccccc3n12
inactive: [1] -2.35% | [2] -4.55% | [3] -31.5% | [4] -23.9% | [5] -1.95% | [6] -10.6%

COC(=N)CC(=O)C(C)(C)C
inactive: [1] -6.4% | [2] -15.9% | [3] -13.7% | [4] -9.65% | [5] -6.25% | [6] -7.2%

CNC(=O)/C(=C\c1ccccc1)NC(C)=O
inactive: [1] 9% | [2] -13.6% | [3] 6% | [4] -54.7% | [5] 17.9% | [6] -25.1%

Cn1nc2c(c1-c1ccncc1)CCc1ccccc1-2
inactive: [1] 3.9% | [2] 65.3% | [3] 36% | [4] -3.55% | [5] 66.1% | [6] 24.6%

O=C1C=CC(=O)N1C(c1ccccc1)(c1ccccc1)c1ccccc1
active: [1] 99% | [2] 99.7% | [3] 99.5% | [4] 99% | [5] 99.5% | [6] 99.5%

CCN(CC)c1ccc(-c2ccccc2)cc1
inactive: [1] 28.1% | [2] 5.4% | [3] -8.45% | [4] -69.4% | [5] 2.9% | [6] 8.5%

CCC/C=C/c1cc2c(cc1O)CC[C@@H]1[C@@H]2CC[C@]2(C)[C@@H](O)CC[C@@H]12
inactive: [1] 19.2% | [2] 16.4% | [3] 45.6% | [4] 35.4% | [5] 41.3% | [6] 23.9%

Clc1ccc([I+]c2ccc(Cl)cc2)cc1
active: [1] 96.2% | [2] 95.5% | [3] 97.5% | [4] 97.4% | [5] 97% | [6] 97.2%

Cc1noc(-c2ccccc2)c1N=Nc1ccccc1
inactive: [1] 11.6% | [2] 12.1% | [3] 28.1% | [4] -34.2% | [5] 45.1% | [6] 28.5%

From PubChem BioAssay (NCI)
